Screening data from PubChem.
Luc counter – Counterscreen for Luciferase (Kinase-Glo TM) Inhibition; Luciferin 4-monooxygenase (Photuris pensylvanica), Q27757; Potency, µM (series often up to 38.3 µM), hits mostly inhibitors; 0.28% of 200,000 active; Kinase-Glo luciferase, ATP luminescence, 8 min; note: nearly all actives have a fitted effect of over 60% in size
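Kinase-Glo luciferase light output from ATP and luciferin was measured with 10 uM ATP, within the enzyme's linear range. Buffer: 50 mM imidazole pH 7.2, 50 mM KCl, 7 mM MgCl2, 0.01% Tween 20, 0.05% BSA; luminescence read after 8 min at ambient temperature.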
SMN2 splice up – qHTS Assay for Enhancers of SMN2 Splice Variant Expression | Potency, µM (highest dose often 46.1 µM), actives largely listed as activators | HEK293 SMN2-luciferase splicing reporter, luminescence, 30-36 h | 2.8% of 210,000 active; note: nearly all actives have a fitted effect of over 55% in size
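qHTS luciferase splicing reporter: luminescence rises when SMN2 exon 7 is included in transfected HEK293 cells. Compound exposure lasted 30-36 h at 37C, with 4.5 mM final sodium butyrate as control, followed by a ONE-Glo read.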
Rab9 promoter act – qHTS Assay for Rab9 Promoter Activators; Huh7 Rab9 promoter-luciferase reporter, luminescence, 24 h; Potency, µM (series often up to 9.22 µM), actives largely listed as activators; 2.8% of 320,000 active; note: nearly all actives have a fitted effect of over 60% in size
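Huh7 cells stably carrying a Rab9 promoter-luciferase reporter, 1500 cells per well in OP-MEM I with 10% FBS, treated with compound 24 hours at 37C. Luciferase activity read by luminescence after 10 minutes with Amplite reagent.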
NPC1 prom act – qHTS Assay for NPC1 Promoter Activators; 2.4% of 320,000 active; Potency, µM (top dose mostly 9.22 µM), actives largely listed as activators; AID 485313, 2010; Huh7 NPC1 promoter luciferase reporter, 24 h; note: nearly all actives have a fitted effect of over 60% in size
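Huh7 reporter cells (NPC1 promoter driving luciferase) are dosed with compound for 24 h at 37 °C, 5% CO2; luciferase detection reagent is then added and luminescence measured after 10 min at ambient temperature.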
FLuc modulator – qHTS profiling assay for firefly luciferase inhibitor/activator using purifed enzyme and Km concentrations of substrates (counterscreen for miR-21 project); Luciferin 4-monooxygenase (Photinus pyralis), P08659; Potency, µM (top dose mostly 57.5 µM), most hits filed as inhibitors; 6.9% of 360,000 active; purified FLuc, Km substrates, luminescence inhibition; note: nearly all actives have a fitted effect of over 55% in size
Target sequence (P08659 whole entry, looked up): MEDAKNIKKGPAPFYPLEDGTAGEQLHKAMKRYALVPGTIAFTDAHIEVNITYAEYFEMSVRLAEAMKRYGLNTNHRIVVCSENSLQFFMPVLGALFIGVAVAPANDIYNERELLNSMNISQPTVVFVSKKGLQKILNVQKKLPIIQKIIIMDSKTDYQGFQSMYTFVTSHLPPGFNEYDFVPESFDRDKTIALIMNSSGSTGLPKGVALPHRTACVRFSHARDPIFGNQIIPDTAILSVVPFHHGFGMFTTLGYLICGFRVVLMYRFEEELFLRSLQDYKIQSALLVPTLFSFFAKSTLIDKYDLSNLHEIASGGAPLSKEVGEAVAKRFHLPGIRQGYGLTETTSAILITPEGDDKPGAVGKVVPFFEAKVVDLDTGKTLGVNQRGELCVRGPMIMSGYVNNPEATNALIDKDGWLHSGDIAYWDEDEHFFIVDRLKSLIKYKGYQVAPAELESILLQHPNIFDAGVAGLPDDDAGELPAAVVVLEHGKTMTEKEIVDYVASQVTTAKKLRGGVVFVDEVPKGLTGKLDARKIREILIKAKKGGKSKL
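Purified P. pyralis luciferase (10nM final) with 10uM D-luciferin and 10uM ATP (Km levels) in 50mM Tris acetate pH 7.5, 10mM Mg acetate, 0.01% Tween-20, 0.05% BSA; qHTS 6-point titration, ~60 µM downward; luminescence read.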
ELG1 genotoxic – qHTS screen for small molecules that induce genotoxicity in human embryonic kidney (HEK293T) cells expressing luciferase-tagged ELG1; 1.3% of 330,000 active; AID 504466, 2011; HEK293T ELG1-luciferase reporter, luminescence, 16 h; Potency, µM (highest dose often 46 µM), usual class: activators; note: nearly all actives have a fitted effect of over 60% in size
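Genotoxic stress is detected as increased luminescence from luciferase-tagged ELG1 in HEK293T cells, measured with ONE-Glo after a 16 hr treatment at 37 °C.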
Hits are given with their value; . = inactive; ? = inconclusive; / = not tested or not shown; ! = not confirmed by another sample; [ ] = dose if it differs, or a comment. Only some compounds are listed: those with a hit (about 7.5% of all), similar ones and a draw of the others. Calls come from the whole dose curve; as a rule, active = well fitted curve in the direction sought with a large enough effect; inconclusive = small, poorly fitted or top-dose-only effect, or another doubt; inactive = no such curve, though single readings can be large; an effect the other way counts as inactive or inconclusive.

SMILES | Luc counter | SMN2 splice up | Rab9 promoter act | NPC1 prom act | FLuc modulator | ELG1 genotoxic
COc1ccccc1CNS(=O)(=O)c1ccc2c(c1)CC(C)N2C(C)=O (centres undefined) | / | / | / | / | . | /
O=C(COc1ccccc1)NCCSCc1ccccc1Cl | . | / | . | . | 27µM | .
CCc1ccc(-n2c(SCc3nc(-c4cc(OC)ccc4OC)no3)nnc2-c2ccccc2)cc1 | / | . | / | / | . | /
Cc1ccc2nc(/C(C#N)=N/O)[nH]c2c1 | . | . | . | . | 13.5µM | .
O=C(Nc1nnc(S(=O)(=O)N2CCOCC2)s1)c1cccc(F)c1 | / | / | ? | ? | 15.1µM! | .
COc1ccc(CCNc2ccc(N3C(=O)CC(C)C3=O)cc2[N+](=O)[O-])cc1OC (centres undefined) | . | . | . | . | . | .
COc1ccccc1NC(=O)c1ccccc1NS(C)(=O)=O | . | . | .[1.84 µM] | . | . | .
COc1ccccc1NC(=O)CSc1ncc2c(n1)-c1ccccc1N(Cc1ccccc1C)S2(=O)=O | / | / | / | / | . | /
CCOC(=O)c1cc2c(C)n(-c3ccc(OCC)cc3)c(C)c2ccc1=O | . | . | . | . | 16.9µM | .
CCN1C=CC(=C2C(=O)c3ccccc3C2=O)C=C1 | 5µM | 0.25µM | 0.0003µM | 0.0002µM | 0.085µM | ?
CCOc1ccc(CC(=O)Nc2c(C(=O)c3ccc(F)cc3)oc3ccc(Cl)cc23)cc1OCC | / | . | / | / | . | /
COc1cccc(-c2ccc(SCC(=O)N3CCc4ccccc43)nn2)c1 | . | . | . | . | 21.3µM | .
